From PubChem BioAssay (NCATS) come the findings set out here.

Inconclusive results are not listed. Calls of active or inactive are those of the source. The call rests on the fitted dose curve; in most records, active means well fitted curve in the direction sought with a large enough effect; inconclusive means small, poorly fitted or top-dose-only effect, or another doubt; inactive means no such curve, though single readings can be large; an effect the other way counts as inactive or inconclusive.

Test [1] addresses Calcium and integrin-binding protein 1 (Homo sapiens) (UniProt Q99828). Briefly: Primary qHTS for Identification of Calcium Integrin Binding Protein 1 (CIB1) Competitor (AID 1508620).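 Further: GST tagged CIB1 binding a fluorescein labelled alphaIIb integrin peptide tracer; top concentration of the series differs between compounds; on the % scale 0 is the no-effect control and ±100 the full control effect.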 In short, it runs like this: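 CIB1-GST (1 uM final) and compound incubated 15 min at room temperature before adding FITC-alphaIIb peptide tracer (100 nM final). Competition for binding read by fluorescence polarization (ex 480, em 540) after another 15 min at room temperature.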
In general terms: In qHTS, concentration-response curves come from the screen itself.

Test [2] is described as follows: Primary qHTS for inhibitors of nuclear receptor binding SET domain protein 2 (NSD2) in an isogenic RCH-ACV NSD2 p.E1099K mutant (9B) (AID 1645876). Further: nearly all actives have a fitted effect of over 70% in size. Further: potency means the concentration at half of the fitted maximal effect.
Test [3] is described as follows: Primary qHTS for inhibitors of nuclear receptor binding SET domain protein 2 (NSD2) in an RCH-ACV wild type WT cells (2C) (AID 1645877). Further: nearly all actives have a fitted effect of over 70% in size. Further: potency means the concentration at half of the fitted maximal effect.
The target in test [4] is Glutathione peroxidase 1 (Homo sapiens) (UniProt P07203). Briefly: Primary qHTS Assay for Inhibitors of Recombinant Selenoprotein Glutathione Peroxidase 1 (GPX1) (AID 1845191). Further: nearly all actives have a fitted effect of over 65% in size. In short, it runs like this:
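NADPH consumption tracked by fluorescence at 340/450 nm between t=0 and t=15 min, room temperature. Final mix: 10 nM GPX1, 100 nM glutathione reductase, 1 mM GSH, 0.5 mM NADPH, 0.5 mM cumene hydroperoxide, 0.01% BSA; 30 min compound–enzyme preincubation.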

The target of test [5] is Phospholipid hydroperoxide glutathione peroxidase GPX4 (Homo sapiens) (UniProt P36969). Briefly: Primary qHTS Assay for Inhibitors of Recombinant Selenoprotein Glutathione Peroxidase 4 (GPX4) (AID 1845192). Further: on the % scale 0 is the no-effect control and ±100 the full control effect; nearly all actives have a fitted effect of over 65% in size. To be noted: outcome: dose series up to 50 µM unless noted. In short, it runs like this: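 NADPH consumption followed by fluorescence at 340/450 nm, t=0 and after 15 min at room temperature. Reaction started with cumene hydroperoxide (0.5 mM final) after 30 min compound–GPX4 preincubation; final 200 nM GPX4, 100 nM GR, 1 mM GSH, 0.5 mM NADPH.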
Chain of Phospholipid hydroperoxide glutathione peroxidase GPX4 (Homo sapiens) (P36969 whole entry, looked up): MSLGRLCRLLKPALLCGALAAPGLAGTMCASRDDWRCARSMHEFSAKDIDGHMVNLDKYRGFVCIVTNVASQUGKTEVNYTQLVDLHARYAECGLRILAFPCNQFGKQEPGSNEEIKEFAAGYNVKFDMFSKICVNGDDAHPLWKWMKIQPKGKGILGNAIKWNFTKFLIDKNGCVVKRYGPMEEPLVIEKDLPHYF

In test [6] the target is Luciferin 4-monooxygenase (Photinus pyralis) (UniProt P08659). The test can be described thus: Primary firefly luciferase (FLuc) qHTS assay for identification of artifact compounds. (AID 1845220). Further: nearly all actives have a fitted effect of over 60% in size. The essentials:
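FLuc 10 nM; luciferin 10 uM; ATP 10 uM; Tris-acetate pH 7.6, Mg-acetate 10 mM; 15 min RT preincubation; 5 min reaction; luminescence.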

Test [7] concerns Nanoluciferase (engineered Oplophorus gracilirostris luciferase). Briefly: Primary Nanoluciferase (NLuc) qHTS assay for identification of artifact compounds. (AID 1845222).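 Further: NLuc secreted into diluted conditioned medium of S16 cells; 0% = DMSO and -100% = no enzyme.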 In short, it runs like this: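 NLuc from S16 cell medium (1:55) plus test compounds, 15 min, room temperature. Luminescence after Nano-Glo (1:100) addition, 5 min.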
Test [8] is described as follows: Primary redox qHTS assay for identification of artifact compounds. (AID 1845223).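 Further: 0% = DMSO and 100% = reference compound.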 The essentials:
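Redox-cycling detection via DTT (250 uM final) oxidation coupled to Amplex Red (25 uM)/HRP (250 mU/mL) in HBSS. 15 min preincubation plus 30 min after DTT, room temperature. Ex/Em 525/598 nm; 4-parameter Hill fit against DMSO and 10 uM DA3003.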

In the next test the test system is HaCat. Briefly: Cytotoxic Profiling of Annotated Libraries Using Quantitative High-Throughput Screening (AID 1296008). Further: nearly all actives have a fitted effect of over 60% in size. On max response: on the % scale 0 is the no-effect control and ±100 the full control effect. The settings on record: Five cell lines viability, CellTiter-Glo ATP luminescence, 48-72 h; max response: hits give low values. The essentials: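 Cytotoxicity was measured as CellTiter-Glo ATP luminescence, read after 10 min at room temperature. Compound treatment of the cells lasted 48 or 72 hr at 37 degrees Celsius in a qHTS format.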
(In general: In ATP-based viability assays light output follows the ATP content of the culture.)

The test system of another test is C33A. Briefly: Primary qHTS to identify gynecologic anti-cancer compounds using libraries of approved drugs and bioactive compounds (AID 1345084). Further: on the % scale 0 is the no-effect control and ±100 the full control effect; nearly all actives have a fitted effect of over 55% in size. To be noted: Gynecologic cancer cell panel viability, ATPlite luminescence, 48 h; series mostly up to 57.5 µM. In short, it runs like this: (§1)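 Cells, 1,000 per well, plated 16 h, then exposed 48 h at 37 C to compounds. Viability by ATPlite luminescence after 15 min at room temperature.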

Another test concerns CASKI. The test is described as above. To be noted: Gynecologic cancer cell panel viability, ATPlite luminescence, 48 h; series mostly up to 57.5 µM. The essentials:
as §1

For the next test, the system named is Es-2. The test is described as above. To be noted: Gynecologic cancer cell panel viability, ATPlite luminescence, 48 h; series mostly up to 57.5 µM. The essentials:
as §1

The next test concerns Hek293T. The description is as above. To be noted: Gynecologic cancer cell panel viability, ATPlite luminescence, 48 h, control line for the selectivity index; series mostly up to 57.5 µM. The essentials:
as §1

For another test, the system named is JEG-3. The description is as above. To be noted: Gynecologic cancer cell panel viability, ATPlite luminescence, 48 h; series mostly up to 57.5 µM. In short, it runs like this: as §1
For a further test, the system named is OV90. The test is described as above. To be noted: Gynecologic cancer cell panel viability, ATPlite luminescence, 48 h; series mostly up to 57.5 µM. The essentials: as §1
In a further test the test system is Tov-21-G. The test is described as above. To be noted: Gynecologic cancer cell panel viability, ATPlite luminescence, 48 h; series mostly up to 57.5 µM. The essentials: as §1
The next test has as its system Tov112D. Described as above. The settings on record: Gynecologic cancer cell panel viability, ATPlite luminescence, 48 h; series mostly up to 57.5 µM. In short, it runs like this: as §1
In test [9] the test system is Zika virus NS2B-NS3 protease (linked construct). The test can be described thus: Primary screen NINDS Rhodamine qHTS for Zika virus inhibitors (AID 1347160). Further: nearly all actives have a fitted effect of over 55% in size. Further: potency means the concentration at half of the fitted maximal effect. The essentials:
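Aprotinin served as in-plate control. Conditions: 25 nM linked NS2B-NS3, pH 8.0 Tris buffer, titrated compounds, 15 min preincubation and 15 min reaction with 1.5 microM Rhod110 substrate at room temperature.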

The next test deals with HeLa. The test can be described thus: Primary qHTS to identify gynecologic anti-cancer compounds using libraries of approved drugs and bioactive compounds (AID 1345084). Further: on the % scale 0 is the no-effect control and ±100 the full control effect; nearly all actives have a fitted effect of over 55% in size. To be noted: Gynecologic cancer cell panel viability, ATPlite luminescence, 48 h; series mostly up to 57.5 µM. The essentials:
as §1

Chain of Glutathione peroxidase 1 (Homo sapiens) (P07203 whole entry, looked up): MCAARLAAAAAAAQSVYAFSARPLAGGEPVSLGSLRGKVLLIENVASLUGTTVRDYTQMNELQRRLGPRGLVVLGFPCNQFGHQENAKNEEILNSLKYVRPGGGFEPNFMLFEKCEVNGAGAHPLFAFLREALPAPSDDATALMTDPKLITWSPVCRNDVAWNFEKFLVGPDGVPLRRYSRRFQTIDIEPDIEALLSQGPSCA
Chain of Calcium and integrin-binding protein 1 (Homo sapiens) (Q99828 whole entry, looked up): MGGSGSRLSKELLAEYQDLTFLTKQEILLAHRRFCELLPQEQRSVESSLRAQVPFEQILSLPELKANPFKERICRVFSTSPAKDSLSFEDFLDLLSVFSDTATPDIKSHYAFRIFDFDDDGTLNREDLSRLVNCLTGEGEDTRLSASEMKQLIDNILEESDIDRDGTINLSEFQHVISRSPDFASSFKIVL

Regarding `COc1ccc2c(c1)C[C@H](C(=O)Nc1ccc(-c3cn[nH]c3)cc1OCCN(C)C)CO2`, the result (in test [1]; with HaCat) was inactive. Further, the Potency in [2] was 0.291 µM (active); in test [3], 0.164 µM (active). The Potency entry (in test [4]; in test [5]; in test [6]; in [7]; in test [8]; in the test on C33A) was “inactive” each time. For the same compound, the Potency entry with CASKI, in the test on Es-2, in the test on Hek293T, in the test with JEG-3, in the test with OV90 and in the test on Tov-21-G was “inactive” throughout. In addition, the Potency result in the test with Tov112D is “inactive”.

Consider `CN(Cc1ccc(C(=O)O)cc1)c1ccc(OCc2c(-c3c(Cl)cccc3Cl)noc2C2CC2)nc1C(F)(F)F`, for which the Potency in test [9] was 2.51 µM (active). The outcome in test [1] was inactive. Also, the Potency entry (in [6]; in test [7]; in test [8]; in the test with C33A; in the test on CASKI; with Es-2) was “inactive” in each case. Further, the Potency entry in the test on HeLa, in the test with Hek293T, in the test with JEG-3, in the test with OV90, in the test on Tov-21-G and in the test with Tov112D was “inactive” in each case.

For the compound `C[C@@H](c1nc(-c2ccc(C#N)cc2)cs1)[C@](O)(Cn1cncn1)c1cc(F)ccc1F`, the Potency result in test [9], in [4], in test [5], in [6], in test [7] and in test [8] was “inactive” throughout. In addition, the Potency result in the test on C33A, in the test with CASKI, in the test with Es-2, in the test with HeLa, in the test with Hek293T and in the test with JEG-3 was “inactive” each time. Further, the Potency result in the test on OV90, with Tov-21-G and in the test on Tov112D was “inactive” in each case. Further, the outcome (in [1]; in the test with HaCat) was inactive. Also, the Potency is 8.17 µM (active) in test [2] and 11.5 µM (active) in [3].

In the case of `CCCCOc1ccc(-c2cncc(C(=O)NCc3cccnc3N3CCOCC3)c2)cc1Cl`, the Potency entry in [9], in [2], in [3], in [4], in test [5] and in [6] was “inactive” each time. Moreover, the Potency entry (in test [8]; in the test on C33A; in the test with CASKI; in the test with Es-2; in the test with HeLa; in the test on Hek293T) was “inactive” each time. The Potency result in the test on JEG-3, with OV90, in the test on Tov-21-G and in the test with Tov112D was “inactive” throughout. Besides, the result in [1] was inactive.

As to `Cc1ccc(CCCO)c(NCc2ccc3nc(NCCCN4CCOCC4)n(Cc4nc(C)ccc4O)c3c2)c1`, the Potency result (in [9]; in [4]; in test [5]; in [6]; in test [7]; in the test with C33A) was “inactive” each time. Besides, the Potency entry in the test with CASKI, in the test with Es-2, in the test on HeLa, in the test on Hek293T, with JEG-3 and in the test on Tov-21-G was “inactive” in each case. The Potency result in the test with Tov112D is “inactive”. Also, the outcome in [1] was inactive. In addition, the results for the Potency in test [2] and in test [3] were 12.9 µM (active) and 11.5 µM (active), respectively. In the test on HaCat, the max response was -12.2% (inactive).

Turning to `O=S(=O)(c1cccc2ccccc12)n1ccc2ccc(N3CCN4CCCC4C3)cc21` (stereo unspecified), the Potency result (in test [9]; in [4]; in test [6]; in test [7]; in the test on C33A; with CASKI) was “inactive” each time. The Potency result with Es-2, in the test on HeLa, in the test on Hek293T, in the test with JEG-3, in the test with OV90 and with Tov-21-G was “inactive” in each case. The Potency result with Tov112D is “inactive”. In [1], the result was inactive. For the same compound, the Potency in test [2] and in [3] was 14.5 µM (active) throughout. Also, the max response in the test with HaCat was 4.67% (inactive).
